Rows were chosen to be rich in hits. Some 21% of all compounds tested hit in one or more screens of this group.
NS1 inh = qHTS Assay for Inhibitors of Influenza NS1 Protein Function; 270,000 tested, 0.4% active; Potency, µM (series often up to 46.1 µM), for inactives: top-dose activity, positive = more growth; calls by dose curve; further: potency means the concentration at half of the fitted maximal effect; actives are rising curves; nearly all actives have a fitted effect of over 50% in size
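A cell-based growth assay was used: compounds that relieve NS1-induced slow growth of budding yeast raise OD600. Assay medium was yeast nitrogen base with ammonium sulphate and -URA supplement, pH 6.0, with 2% galactose.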
Shiga toxin inh = A qHTS for Small Molecule Inhibitors of Shiga Toxin; AID 2315, 2010; Vero cells, Shiga toxin protein synthesis inhibition reporter; 290,000 tested, 9.2% active; inhibition, % at 38.7 µM; in the data active means inhibition mostly above about 28%, no sharp cut-off; inactive means mostly below about 43%; further: 0% is about no effect
Pf growth 96h = Primary qHTS for delayed death inhibitors of the malarial parasite plastid, 96 hour incubation; P. falciparum luciferase reporter growth, 96 h; Potency, µM (top dose mostly 28.7 µM), inactives show at the top dose activity change, negative = inhibition, usual class: inhibitors; 320,000 tested, 6.9% active; AID 504834, 2011; further: potency means the concentration at half of the fitted maximal effect; on the % scale 0 is the no-effect control and ±100 the full control effect
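Infected RBCs, 2% Hct / 0.05% parasitemia final; luciferase-reporter P. falciparum; cpd 96 h, 37 C, 5% CO2; luciferase detection reagent; luminescence.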
Pf growth 48h = Primary qHTS for delayed death inhibitors of the malarial parasite plastid, 48 hour incubation; P. falciparum luciferase growth in erythrocytes, 48 h; Potency, µM (highest dose often 28.7 µM), inactives show at the top dose activity change, negative = inhibition, hits mostly inhibitors; 310,000 tested, 5.9% active; further: potency means the concentration at half of the fitted maximal effect; on the % scale 0 is the no-effect control and ±100 the full control effect
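First compound was added to culture medium, then infected red cells at 0.1% parasitemia and 2% hematocrit (final). After incubation at 37 C under 5% CO2, luciferase detection reagent was dispensed and light output recorded.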
Sm TGR inh = qHTS Assay for the Inhibitors of Schistosoma Mansoni Peroxiredoxins. AID 485364, 2010. purified TGR, DTNB reduction, TNB absorbance 405 nm. 360,000 tested, 3% active. Potency, µM (doses to about 114 µM), for the others: top-dose activity change, negative = inhibition, most hits filed as inhibitors; further: potency means the concentration at half of the fitted maximal effect; on the % scale 0 is the no-effect control and ±100 the full control effect; nearly all actives have a fitted effect of over 60% in size
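TGR 20 nM + NADPH 100 uM (dispensed conc.), cpd preinc 15 min RT; start with NADPH (500 uM addition) then DTNB (15 mM addition). Kinetic TNB absorbance, 405 nm filter. Four-parameter Hill fit across titration.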
Cycloheximide cs = Cycloheximide Counterscreen for Small Molecule Inhibitors of Shiga Toxin; cell reporter, cycloheximide protein synthesis inhibition counterscreen; max response, %; 300,000 tested, 12% active; in the data active means max response mostly above about 13%, no sharp cut-off; inactive means mostly below about 14%; further: read at 38.3 µM for the half of the compounds with a filed dose; 0% is about no effect
* marks the source's active call; other numbers are inactive results; i = inactive; u = inconclusive; x = not tested or not shown; [ ] = dose if it differs, or a comment. Unless noted, the call rests on the fitted dose curve; in most records, active means well fitted curve in the direction sought with a large enough effect; inconclusive means small, poorly fitted or top-dose-only effect, or another doubt; inactive means no such curve, though single readings can be large; an effect the other way counts as inactive or inconclusive.

SMILES	NS1 inh	Shiga toxin inh	Pf growth 96h	Pf growth 48h	Sm TGR inh	Cycloheximide cs
COc1ccccc1NC(=O)C(C)OC(=O)CC1CCCCC1 (stereo not drawn)	x	x	u	13µM*	-14%	x
CC(=O)c1ccc(OCC(=O)NCC2(N3CCCCC3)CCCCC2)cc1	1%	-5	u	u	-2%	-4
O=C(CSc1nnc(NC(=O)c2c(F)cccc2F)s1)NCc1ccccc1	-14%	-8	19%	23%	-3%	-2
NS(=O)(=O)c1ccc(CCNC(=O)CCCCCNc2nc(=S)[nH]c3ccccc23)cc1	-4%	6	2.9µM*	-7%	0%	-1
CCOC(=O)c1[nH]cnc1C(=O)N1CCN(C(=O)OC(C)(C)C)CC1	x	x	25%	12%	-8%	x
O=C(/C=C/c1c(F)cccc1Cl)NCc1ccco1	-3%	182*	113%	13%	2%	39*
COCCN1C(=O)C(=O)/C(=C(/O)c2ccc(OC(C)C)cc2)C1c1cccnc1 (stereo not drawn)	2%	-3	15µM*	5%	4%	-2
COc1cccc(NC(c2nnc(-c3ccccc3)o2)c2ccc(F)cc2Cl)c1 (stereo not drawn)	x	x	x	x	2%	x
COC(=O)C1=C(c2ccc(F)cc2OCc2ccccc2)C[C@@H]2CC[C@H]1N2C(=O)NCCN1CCOCC1	x	x	u	12µM*	-10%	x
c1cnc(SCCOc2ccc3c(c2)CCC3)nc1	-6%	75*	326%	x	4%	36*
Cc1ccc(/C=N/NC(=O)C(=O)N/N=C/c2ccc(C)o2)o1	x	-5	u	8%	-18%	0
O=C(COc1ccc(F)cc1Cl)NC1CCCCCC1	x	x	223%	127%	-31%	x
COc1ccc(C2CCCN2C(=S)Nc2ccc(C)cc2Cl)cc1OC (stereo not drawn)	x	64*	14%	-27%	2%	43
O=c1cccc2n1CC1CC2CN(Cc2cccc(Cl)c2Cl)C1 (stereo not drawn)	-86%	8	x	4.7µM*	-28%	-6
BrC(=C\c1ccccc1)/C=N/Nc1nc(N2CCOCC2)nc(N2CCOCC2)n1	-9%	-10	u	7.4µM*	u	-3
CCCCCn1c(N)c(C(=O)NCCN2CCOCC2)c2nc3ccccc3nc21	-46%	-2	u	u	-28%	6
Cc1cc(C)c(C#N)c(SCC(=O)c2cccs2)n1	-5%	61*	x	73%	3%	19*
CCc1nnc(NC(=S)Nc2ccccc2)s1	x	99*	u	-25%	-35%	45*
CCOc1ccc(S(=O)(=O)n2ccnc2C)cc1	u	-3	12µM*	-7%	10%	-2
Cc1nc(S(=O)(=O)N2CCN(c3ccc(Cl)cc3)CC2)cn1C	x	x	x	x	37%	x
COCc1cc(C)nc(Nc2ccccc2C)c1C#N	u	-10	4%	-14%	6%	5
COC(=O)C1=C(c2ccc(F)cc2OCc2ccccc2)C[C@@H]2CC[C@H]1N2C(=O)NC1CC1	x	x	u	u	-24%	x
NC(=O)c1ccc(NC(=O)COC(=O)c2ccccc2Nc2ccccc2)cc1	x	-2	23%[5.75 µM]	20%[5.75 µM]	3%	5
CCN(c1ccccc1)S(=O)(=O)c1nnc(NC(=O)C(C)Oc2ccccc2)s1 (stereo not drawn)	x	x	x	x	4%	x
O=C(Nc1cccc(NC(=O)c2cccs2)c1)c1ccc(Br)o1	-10%	-6	29%	11%	-28%	9
SMILES	NS1 inh	Shiga toxin inh	Pf growth 96h	Pf growth 48h	Sm TGR inh	Cycloheximide cs
Cn1c(=O)c(C(=O)CN2CCCc3ccccc32)c(N)n(Cc2ccccc2)c1=O	u	15	x	u	0%	49*
CCCCCN(C(=O)CCC(=O)OCC(=O)N1CCCCC1C)c1c(N)n(CCCC)c(=O)[nH]c1=O (stereo not drawn)	5%	-10	8%	-3%	8%	0
N#CC(C#N)=NNc1ccc(-n2ccc(C(F)(F)F)n2)cc1	-60%	42	u	u	u	16*
O=C(NCCN1CCCC1)c1ccc2c(c1)N(Cc1ccc(F)cc1)C(=O)c1ccccc1S2=O (stereo not drawn)	13%	-5	u	12µM*	4%	-6
Cc1ccc(/C=C/S(=O)(=O)NCC(=O)OCC(=O)NCc2ccccc2)cc1	0%	-7	-27%	-10%	-3%	-2
c1csc(-c2ccc(N3CCOCC3)nn2)c1	7%	27	u	146%	2%	25*
CC(C)(C)n1nnnc1C(c1cccs1)N(Cc1cccnc1)Cc1ccccc1Cl (stereo not drawn)	-22%	6	110%	2.9µM*	2%	4
CCOC(=O)c1ccc(NC(=O)c2cccc(C)c2[N+](=O)[O-])cc1	-6%	52*	14%	u	75%	20*
COc1cccc(S(=O)(=O)NCc2ccc(C(=O)Nc3ccc(Cl)cc3)cc2)c1	1%	1	1%	-9%	2%	-4
N#CCCN(C(=O)COC(=O)c1ccc(S(=O)(=O)N2CCCC2)cc1)c1cccc(Cl)c1	x	x	u	-27%	3%	x
Cc1cc(C)n(CCN(C)Cc2nc(Cc3ccccc3F)no2)n1	2%	5	u	68%	7%	12
COC(=O)C1=C(c2cccc(C#N)c2)C[C@@H]2CC[C@H]1N2C(=O)N1CCOCC1	x	x	14%	-3%	-3%	x
O=C(Nc1ccccc1C(=O)O)c1cc(S(=O)(=O)Nc2cccc(F)c2)ccc1Cl	u	-14	6%	3%	2%	-4
CCc1ccccc1NC(=O)CSc1nnc(COc2ccccc2Cl)o1	x	x	x	x	-1%	x
O=[N+]([O-])c1cc([N+](=O)[O-])c(Oc2ccc(Br)cc2Br)cc1NN1CCCCC1	-10%	1	12µM*	59%	5%	-2
Cc1cccc(-c2nc3cc(NC(=O)c4ccc(OCC(C)C)cc4)ccc3o2)c1	x	x	x	x	-4%	x
O=C(O)c1ccc2ncsc2c1	6%	68*	u	u	-8%	27*
Cc1ccc(-n2c(C)cc(/C=N/NC(=O)CN(c3ccc(C)cc3C)S(C)(=O)=O)c2C)cc1	11%	-9	u	12µM*	5%	-2
COCc1cc(CN(C)C(=O)C2CCC(=O)N(Cc3cccc(OC)c3)C2)[nH]n1 (stereo not drawn)	-3%	4	9.3µM*	1%	-27%	-4
O=C1CN(C(=O)Cn2ncc(Cl)c(Cl)c2=O)c2ccccc2N1	x	-37	u	-5%	25µM*	-12

Assay outcomes deposited in PubChem BioAssay by National Center for Advancing Translational Sciences (NCATS).
